Experimental data: the supplement of paper PMC12340641
Where a name gives a salt, the structure may show the parent alone.

Tests used:
[1] = target: IKZF1 (dCK*-IKZF1 fusion in HEK293FT) (UniProt Q13422); assay: inhibition of IKZF1 HTRF signal (DMSO = 0%, pomalidomide 10 uM = 100%); higher = lower IKZF1 protein level; conditions: compound concentration: 5 uM, overnight (~20 h)
In short: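 After overnight treatment at 37 °C with 5 μM compound in single wells, HEK293FT cells (2000/well, 384-well) stably expressing an IKZF1 fusion were lysed for 30 min at room temperature. A commercial HTRF total-IKZF1 antibody kit was incubated with the lysate overnight, and the time-resolved FRET ratio at 665/620 nm was corrected for background. Data are given as percent inhibition of IKZF1 signal relative, on each plate, to vehicle and a reference degrader, set at 0% and 100% respectively.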

HEK293FT dCK*-only = assay: relative growth in counter assay (no AraC = 100%, AraC + DMSO = 0%); higher = more growth rescue independent of IKZF1; conditions: compound concentration: 5 uM; AraC concentration: 0.3 uM; overnight pretreatment + 4 days AraC
In short: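 Counter assay in HEK293FT cells expressing dCK* alone (300/well, 384-well). Cells received 5 μM compound 2 h after seeding, then after overnight at 37 °C a nucleoside suicide substrate at 0.3 μM plus medium for 4 days. On day 5, Hoechst 33342-stained nuclei were counted by imaging. Relative growth was normalised per plate to wells without suicide substrate (100%) and substrate plus vehicle (0%).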

HEK293FT dCK*-IKZF1 = assay: relative growth recovery (pomalidomide 10 uM = 100%, DMSO = 0%); higher = more growth rescue (IKZF1 fusion degradation); conditions: compound concentration: 5 uM; AraC concentration: 0.3 uM; overnight pretreatment + 4 days AraC
In short: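 HEK293FT cells stably expressing a dCK*-IKZF1 fusion (300/well, 384-well) received 5 μM compound 2 h after seeding. After overnight at 37 °C they received a nucleoside suicide substrate at 0.3 μM plus medium for 4 days. On day 5, Hoechst 33342-stained nuclei were counted by whole-well imaging. Growth recovery was normalised per plate to a reference degrader (100%) and vehicle (0%); values are means of duplicates run on different days.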

Sequence of IKZF1 (dCK*-IKZF1 fusion in HEK293FT) (Q13422 whole entry, looked up, the tested form may be a part): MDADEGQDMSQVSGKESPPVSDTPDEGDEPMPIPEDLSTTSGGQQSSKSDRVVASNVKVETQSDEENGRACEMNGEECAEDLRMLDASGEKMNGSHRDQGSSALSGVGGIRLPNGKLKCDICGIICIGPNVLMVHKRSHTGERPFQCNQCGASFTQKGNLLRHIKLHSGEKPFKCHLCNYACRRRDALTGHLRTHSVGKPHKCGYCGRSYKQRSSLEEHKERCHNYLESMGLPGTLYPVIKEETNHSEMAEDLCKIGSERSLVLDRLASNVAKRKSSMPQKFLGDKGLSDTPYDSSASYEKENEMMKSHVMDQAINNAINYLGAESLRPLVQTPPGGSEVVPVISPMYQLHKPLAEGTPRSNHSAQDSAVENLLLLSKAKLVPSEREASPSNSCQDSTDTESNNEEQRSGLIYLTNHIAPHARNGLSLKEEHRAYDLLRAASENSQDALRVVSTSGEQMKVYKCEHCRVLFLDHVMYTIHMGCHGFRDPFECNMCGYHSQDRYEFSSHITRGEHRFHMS

| Compound | inhibition of IKZF1 HTRF signal [1] [%] | relative growth in counter assay (HEK293FT dCK*-only) [%] | relative growth recovery (HEK293FT dCK*-IKZF1) [%] |
| --- | --- | --- | --- |
| OC(c1cc(C(F)(F)F)nc2c(C(F)(F)F)cccc12)C1CCCCN1 (configuration not stated) [Mefloquine HCl] | -25.2 | -1.31 | -6.05 |
| C[C@H]1COC2=C1C(=O)C(=O)c1c2ccc2c1CCCC2(C)C [Cryptotanshinone] | -30.9 | 0.04 | -0.045 |
| O=C(/C=C/c1ccc(O)cc1)c1ccc(O)cc1O [Isoliquiritigenin] | -0.21 | -7.18 | -1.02 |
| CN1CCC(=C2c3ccccc3Sc3ccccc32)CC1 | -29.9 | -4.99 | -1.33 |
| Cc1ccc(-c2ccc(C)cn2)nc1 [abametapir] | -30.6 | 4.64 | 0.52 |
| CC[C@H](C)[C@H]1O[C@]2(CC[C@@H]1C)C[C@@H]1C[C@@H](C/C=C(\C)[C@@H](O[C@H]3C[C@H](OC)[C@@H](O[C@H]4C[C@H](OC)[C@@H](O)[C@H](C)O4)[C@H](C)O3)[C@@H](C)/C=C/C=C3\CO[C@@H]4[C@H](O)C(C)=CC(C(=O)O1)[C@]34O)O2 (some centres not stated) [Ivermectin] | -28.1 | -2.12 | 0.635 |
| CCCCCCCCNC(C)C(O)c1ccc(SC(C)C)cc1 (configuration not stated) | -32.8 | 7.28 | -0.84 |
| C=C1/C(=C\C=C2/CCC[C@]3(C)[C@@H]([C@H](C)/C=C/C=C/C(O)(CC)CC)CC[C@@H]23)C[C@@H](O)C[C@@H]1O [Seocalcitol] | -23.4 | 14.2 | 6.88 |
| Nc1ccc(-c2ccc3ncc4ccc(=O)n(-c5cccc(C(F)(F)F)c5)c4c3c2)cn1 [torin-2] | 66.5 | -34.6 | -12.2 |
